Here are results for 32 molecules from the supplement of paper PMC12632987.

One assay concerns the target GABARAPL2, P60520. Nature of the assay: median log2 fold change of GCK-ALFA target abundance (FLAG IP / Myc IP barcode read proportion) (log2 ratio); each designed protein is fused to an ALFA-tag nanobody in HEK293 cells to bring the named protein to FLAG-tagged glucokinase (GCK); Myc marks an untargeted standard; higher = target protein stabilised (more abundant). Particulars: target protein: 3xFLAG-MCP-GCK-ALFA reporter; HEK293 landing pad (RPLP). The method, boiled down: (§1)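 HEK293 landing-pad cells received a recombined binder library fused to the ALFA nanobody and were induced with 2 μg mL^−1 doxycycline, then transfected with a plasmid encoding a FLAG-tagged target and a Myc-tagged standard. Lysates were collected after 48 h for anti-FLAG and anti-Myc immunoprecipitation, and the circular RNA barcodes were reverse transcribed, amplified and sequenced. Target abundance for each binder is the median log2 ratio of FLAG to Myc barcode read proportions. Barcodes had to reach a proportion of at least 10^−7 in both replicates, each binder needed at least 3 barcodes per replicate, a pseudocount of 10^−6 was applied, and the two replicates were pooled.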

The target in a further assay is T1, FBXL12, Q9NXK8.
T1 chain: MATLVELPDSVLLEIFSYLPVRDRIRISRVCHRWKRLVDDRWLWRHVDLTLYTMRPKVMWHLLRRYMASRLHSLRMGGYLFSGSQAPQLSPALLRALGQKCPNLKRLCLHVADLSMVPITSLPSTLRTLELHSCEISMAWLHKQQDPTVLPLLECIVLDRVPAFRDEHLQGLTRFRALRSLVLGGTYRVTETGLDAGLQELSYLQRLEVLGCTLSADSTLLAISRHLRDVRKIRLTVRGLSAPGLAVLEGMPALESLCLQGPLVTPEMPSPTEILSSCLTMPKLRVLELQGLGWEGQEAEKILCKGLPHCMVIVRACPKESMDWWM
Described as above. The conditions noted are these: target protein: 3xFLAG-MCP-GCK-ALFA reporter; HEK293 landing pad (RPLP). An outline of the steps:
as §1

GABARAPL2, P60520, sequence (P60520 whole entry, the tested form may be a part): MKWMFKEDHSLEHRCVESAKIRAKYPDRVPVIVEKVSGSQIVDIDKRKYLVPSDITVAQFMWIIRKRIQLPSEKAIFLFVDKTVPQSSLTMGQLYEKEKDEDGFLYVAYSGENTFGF

B1: GBRAPL2_0_7189 (protein)
chain: LEERLEAARELSIEEAAEELLRLIREAVEDPSFSLEEIEELARRAVEVLVEIVRRENTEEAEEIAAETADEMREILLEIDPNLAADVETEFYSELLEIEE
Consider B1, for which the “median log2 fold change” value with GABARAPL2, P60520 is -0.521.

B2: GBRAPL2_0_7205 (protein)
chain: YEEEIEKAKELSPEELFKALKELVKKLKEDDSISLEELEEILLRILELAAEKVKEVKTEEAEEAFDELVELAVEAMKKRDPNMANYIETYGGSLLYEIES
For the molecule B2, in the assay with GABARAPL2, P60520, the “median log2 fold change” value amounted to 0.126.

B3: FBXL12_hotspot_78_94 (protein)
chain: MRKLVITIPEPVTPDEEARRRGVEYQAQAAIEALKAGWEVVISHADTPEAKRAALEILEKAVAETGDKEKIKSADGKNADEMLAELKAELAEEEARRAAA
With B3, the “median log2 fold change” value with FBXL12, Q9NXK8 amounted to 0.319.

B4: GBRAPL2_0_7206 (protein)
chain: YEAEIEAAKKLTPEEAFKKLKELVKKLAKDTSLSKEELEKILEAIIDLAYEIYKKEKTEEAEEAFDEIVDLAVEAAAKRDPNLAAYIATYGGSKIMEAES
B4: the “median log2 fold change” value with GABARAPL2, P60520 was determined as 0.12.

B5: FBXL12_hotspot_69_90 (protein)
chain: MIEVKASKESVDYVAELMKSALELAKKYLKEGDYENLLKAAEILIGAARAIKEYKPEEAAKLLEELIKVLKEAGTPEAKELAKEAEKVLEEIKKIIKERE
On to B5, for which the “median log2 fold change” value in the assay with FBXL12, Q9NXK8 was -0.0708.

B6: GBRAPL2_0_7204 (protein)
chain: YLEKIEKAKSLSPKELFEALKKLVKELAKDKSVSPEEKEEILEAIIKLAAERVKETKTEEDEKAFEEIVKEAVKVAEKIDPNLAAYVRTYAGSLLYEIES
For the molecule B6, the “median log2 fold change” value in the assay with GABARAPL2, P60520 amounted to 0.0789.

B7: GBRAPL2_0_7202 (protein)
chain: YLEEIEKAKELSPEELFKKLKELVEKLAEDDSISPEEKEEILLKIVELAAEKVKETKTEEDEKKFEEIVELAVKVAEKIDPNLAAYIRTHAGSLLYENES
In the case of B7, in the assay with GABARAPL2, P60520, the “median log2 fold change” value turned out to be 0.0999.

B8: FBXL12_hotspot_109_6 (protein)
chain: MRVILSALGTEPELAERTFEATVTIAEGLLAAGHEVRVVLVAVEENREVAEAAAARLRALGAEVRLVVEETPEAAREAHERLLAEAEEELDREEEERERA
On to B8, for which the “median log2 fold change” value in the assay with FBXL12, Q9NXK8 came to 0.11.

B9: GBRAPL2_0_7203 (protein)
chain: YLEEIEKAKSLSPEELFKKLKELVKKLAEDKSISPEEKEEILEAIIKLAGEKVKETKTEETEKQFDEIVELAVEVAEKIDPNLAAYIRTLAGSLLYENES
B9: the “median log2 fold change” value with GABARAPL2, P60520 was found to be 0.0798.

B10: GBRAPL2_0_7193 (protein)
chain: IEERIEKMKELSIEEAVKEGIEIVEEVMKDPSFTDEEKVEIAERVVDIVAEKAKEEKTEEALDLAVEFARKVREILEKISPEDAAYVETRMGAELMEIES
Turning to B10, the “median log2 fold change” value with GABARAPL2, P60520 is 0.33.

B11: GBRAPL2_0_7199 (protein)
chain: YLEEIEKAKELSPEEAFEKLEKLVKELAEDDSISLEELEEILEAIIELAAEKVKETKREEDLEKFDRIVDLAAEAAAKRDPNLAAYIRTYGGSLLIEVEE
With B11, in the assay with GABARAPL2, P60520, the “median log2 fold change” value amounted to 0.196.

B12: GBRAPL2_0_7192 (protein)
chain: YEERLEEISKLPIEEFAKEAVRIVEEAAKDPSLSLEELEEIALRAIRLLYEKVKEEKTEEAEDIYVEAADRIREILKKIDPNLAAYVATEAGALLYEWES
For B12, the “median log2 fold change” value with GABARAPL2, P60520 is -0.305.

B13: GBRAPL2_0_7201 (protein)
chain: YLEEIEKAKKLSPEEAFKKLKELVKKLAEDDSISLEELEEILEKILKLAAEKVKKTKKEEDLEKFEEIVDLATEAAAKRDPLLAAYIDTYGGSLLIEVEE
For B13, the “median log2 fold change” value with GABARAPL2, P60520 came to 0.0418.

B14: GBRAPL2_0_7196 (protein)
chain: YLERIEKMKKLSPEEAYKEAKKLVEELAKDESISPEELEKILEAILEMMAEFVKKTKKEEMEKKFDEIADLAVEAAAKKDPNLAAYIASYAGSLRVEVES
For B14, the “median log2 fold change” value with GABARAPL2, P60520 is 0.192.

B15: FBXL12_hotspot_81_96 (protein)
chain: ATRELRITLQFTADDTEEEIIRRGRYHLELMYEAAKAGWEIASVTLDEAALEKSLTPERQALARRVTAILQEAAAEFRAARDAPDSVFDAILAEALARLA
As to B15, the “median log2 fold change” value with FBXL12, Q9NXK8 is 0.19.

B16: GBRAPL2_0_7195 (protein)
chain: VEEEIERISELPIEEAAEEGVRLVERVVADPSFTDEEKVEVALRVVDILAKKVKEEKTEEAEDIYVEALDEIRKLLLSVGPELANYVYAEGGSELMEIES
In the case of B16, the “median log2 fold change” value in the assay with GABARAPL2, P60520 stood at 0.163.

B17: GBRAPL2_0_7197 (protein)
chain: YLKEIEEMKKLSPEEAFEKAKELVKKLAEDKTISPEELEKILEAILELAAEIVKKTKEEKMEEKFDELADLAVKAAAKKDPNLAAYIASYAGSLRYEVES
Regarding B17, the “median log2 fold change” value with GABARAPL2, P60520 was found to be 0.245.

B18: FBXL12_hotspot_77_92 (protein)
chain: MSHLEIVVSQPATPPERREEALARARHTARYAAEIARGAKERQPELRITLVVRSEADPETTRALVRILAETAKELGVELVVEVAPENEAVAREVLAELGL
Regarding B18, in the assay with FBXL12, Q9NXK8, the “median log2 fold change” value stood at 0.051.

B19: FBXL12_hotspot_78_95 (protein)
chain: MRVLRIVIPADLPPDPEQRQRGIEYQAQAAIEAVRAGWEVVIEAADTPEAKRAALEILRRTLAETGDPERIRSPEGENAREILARLEAELAAEEAAAAAA
Consider B19, for which the “median log2 fold change” value with FBXL12, Q9NXK8 was -0.49.

B20: GBRAPL2_0_7198 (protein)
chain: YLERIEKAKELSPEETFKALKEIVKELAEDDSISLEELEEILEKIVELAAEKVKETKKEEDLEKFDEIVDLATEAAAKRDPNLAAYIDTYGGSLLIEVEE
Take B20: the “median log2 fold change” value with GABARAPL2, P60520 came to 0.104.

B21: GBRAPL2_0_7200 (protein)
chain: YLEEIEKAKELSPEEAFKKLKELVKELAEDDSISLEELEEILEKIIELAAEKVKETKSEEDLKKFDEIVDLATEAAAKRDPLLAAYIDTYGGSLLIEVEE
Turning to B21, the “median log2 fold change” value in the assay with GABARAPL2, P60520 amounted to 0.104.

B22: FBXL12_hotspot_69_88 (protein)
chain: MIEVRVSESSVEYALELGRAAVEKLEEAVKNGDWETAERLVDLIISIAEAIAELRPEEAIELLERAAKILKKDDSEKAKELLEKVEKKIKELKKKAKELK
Turning to B22, in the assay with FBXL12, Q9NXK8, the “median log2 fold change” value is -0.107.

B23: FBXL12_hotspot_69_89 (protein)
chain: MIEVRASESSIEYVKELAESALKLAKKALKEKDLETLLKLAEILISAAREIAKYEPEYALELLKELLKLLKEAKTEEAEKAAKEAEKAIKEIKKLIEERK
As for B23, the “median log2 fold change” value with FBXL12, Q9NXK8 came to 0.238.

B24: FBXL12_hotspot_109_5 (protein)
chain: MTVLLVARATTPEAARRTGETALAIARGLRAAGHEVIAVIVTLEEAREIAEATAAELRALGAEVRLRTAATPEEVERAYAELRAEALARLDAREAAAAAA
For the molecule B24, in the assay with FBXL12, Q9NXK8, the “median log2 fold change” value is -0.531.

B25: FBXL12_hotspot_78_93 (protein)
chain: MRTLVISIPAFVSPDAAARARGIAYQAAAAIEALRAGWEVVISHADTPEAKRAALTILERAVAETGDEARIRSEEGRGAREILAELRAALAAEDEAAAAA
For B25, in the assay with FBXL12, Q9NXK8, the “median log2 fold change” value is -0.726.

B26: GBRAPL2_0_7194 (protein)
chain: IEERIEELKKLSIEEAVKEGIRLVKEVKEDESFSKEEIVEIAERVAKIVAEKAKEEKTEEALDLAWKFADEVREILKEIDPNDAAYVESEIGSELMEIES
Take B26: the “median log2 fold change” value in the assay with GABARAPL2, P60520 came out at 0.238.

B27: GBRAPL2_0_7188 (protein)
chain: VEERIKEAEKLSIEEASKKFIEIIKEVVEDPSYSLEEIEEIALRIMKALTKIVKKENTEEAEKIYAETADKIREILSKVDPNIANYIETEAYSELLEIEE
Consider B27, for which, in the assay with GABARAPL2, P60520, the “median log2 fold change” value is -0.00159.

B28: FBXL12_hotspot_69_87 (protein)
chain: EFTVIVRDVSVEYALALAEAALERAEEALAAGDREAFLRLARVALAAIENILEEDPERALELAERLAELLERADDPRFEPLLERARELIERARRLLEERR
Consider B28, for which the “median log2 fold change” value with FBXL12, Q9NXK8 is -0.369.

B29: GBRAPL2_0_7191 (protein)
chain: YEEELKKISELPIEEFAKRGVELVERAAKDPSLTLEELEELAERVIELLIEKVKEEKTEEAEEIYVEAADRIREILLKIDPNLAADVATEAGAGLYEIES
As for B29, the “median log2 fold change” value in the assay with GABARAPL2, P60520 came out at 0.23.

B30: FBXL12_hotspot_77_91 (protein)
chain: MKTVTIRVSFPAVPPEEAEALRERALRAMETALEIARGLKAAHPDVKIVIVLRIEGNPEVAREVAERAVREAHELGIEFRDESAPEVRAAAEALLAALAA
Regarding B30, the “median log2 fold change” value with FBXL12, Q9NXK8 was -0.734.

B31: GBRAPL2_0_7187 (protein)
chain: YRKEIEEAKKLSIEEAAEKFIKLVKEAVEDPSFSKEEIEELALEIVDTLVEIVKKENTEEAEDIYAETIREIREILEKVDPNLAAYVETEGFSKLLEIEE
With B31, the “median log2 fold change” value with GABARAPL2, P60520 turned out to be 0.0199.

B32: GBRAPL2_0_7190 (protein)
chain: YEEELEEISKLPIEEFAERGVELVERAVADPSLSLEELEELALRVIRLLYEKVKEEKTEEAEDIYVEAADRIAAILAAVDPRLAAYVATEAGSLLYEWES
For the molecule B32, in the assay with GABARAPL2, P60520, the “median log2 fold change” value is -0.38.
